GALR2 blocker = blocks the human galanin receptor 2. GALR2-expressing cells, antagonist mode. inhibition, % at 4 µM. actives 0.39% (n = 140,000). AID 828;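 note: cells stimulated with galanin 1-16 at roughly its EC80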
Target sequence (O43603 whole entry, looked up): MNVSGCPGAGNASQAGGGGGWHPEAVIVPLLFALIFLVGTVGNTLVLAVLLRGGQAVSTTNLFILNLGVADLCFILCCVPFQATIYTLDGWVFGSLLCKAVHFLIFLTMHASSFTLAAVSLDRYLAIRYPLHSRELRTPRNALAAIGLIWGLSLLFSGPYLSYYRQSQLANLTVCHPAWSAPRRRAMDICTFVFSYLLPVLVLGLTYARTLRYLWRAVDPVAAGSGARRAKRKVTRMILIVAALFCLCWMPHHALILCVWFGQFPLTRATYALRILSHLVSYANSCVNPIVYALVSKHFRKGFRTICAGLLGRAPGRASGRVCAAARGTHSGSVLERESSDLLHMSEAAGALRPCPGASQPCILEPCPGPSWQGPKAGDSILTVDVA
GALR2 ag = activates the human galanin receptor 2. GALR2-expressing cells, agonist activation read-out. activation, % (concentration not given with the values). actives 0.48% (n = 140,000). AID 803; in the data active = activation above about 5%, passing the limit was not always enough
MRP resist rev = compounds reversing MRP-mediated drug resistance. H69AR cells + 2 uM doxorubicin, CellTiter-Glo, 72 h. differential viability (reversal), % at 10 µM. AID 602. actives 0.04% (n = 85,000);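 active = viability drop by adding the cancer drug above about 55%, with treated viability meeting a 40% cutoff, limit read from the data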;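 note: larger differential means the compound sensitizes cells more to doxorubicin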
S1P2 agonist = S1P2 (human) receptor agonism. O95136. S1P2-expressing cell line, agonist reporter read-out. activation, % at 4.5 µM. actives 0.46% (n = 97,000); in the data active = activation above about 16%
Target sequence (O95136 whole entry, looked up): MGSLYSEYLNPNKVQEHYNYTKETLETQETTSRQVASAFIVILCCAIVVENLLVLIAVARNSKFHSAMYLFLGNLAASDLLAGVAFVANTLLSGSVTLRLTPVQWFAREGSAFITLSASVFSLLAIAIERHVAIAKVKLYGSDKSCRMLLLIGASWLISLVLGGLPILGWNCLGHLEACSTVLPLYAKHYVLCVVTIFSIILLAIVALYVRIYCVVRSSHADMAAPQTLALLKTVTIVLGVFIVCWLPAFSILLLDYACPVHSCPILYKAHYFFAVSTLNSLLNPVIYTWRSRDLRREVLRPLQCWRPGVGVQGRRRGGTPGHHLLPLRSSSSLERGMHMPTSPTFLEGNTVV
MRP-1 activ = activators of MRP-1 | H69AR cells + doxorubicin, viability rescue, CellTiter-Glo | viability increase, % at 10 µM | actives 0.61% (n = 140,000);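 active = viability gain under doxorubicin at or above a set limit, the compound median plus 3 SD, cut at about 4.7% in these data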;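 note: MRP-1 overexpressing cells given doxorubicin 25 µM after compound pretreatment; 18-22 h compound pretreatment then 72 h with doxorubicin before readout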
S1P2 blocker = blocks the human S1P2 receptor; cell-based S1P2 antagonist assay, inhibition at 5 uM; AID 736; actives 0.21% (n = 97,000); inhibition, % at 5 µM; in the data active = inhibition above about 45%;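 note: CRE beta-lactamase reporter cells expressing human S1P2 stimulated with S1P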
GALR2 blk conf = GALR2 (human) antagonism confirmed; shares compounds with GALR2 blocker; GALR2-expressing cells, antagonist mode, inhibition; inhibition, % at 4 µM; actives 60% (n = 480);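 note: cells stimulated with galanin at about its EC80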
BLA inhib ctr = counter-screen for GALR2 antagonists: beta-lactamase reporter inhibitors; shares compounds with GALR2 blocker; CHO NFAT-BLA reporter, beta-lactamase FRET, thapsigargin-stimulated; inhibition, % at 4.2 µM; actives 36% (n = 480); AID 867;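 active = inhibition above the mean inhibition across tested compounds plus 3 SD, cut at about 27% in these data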
Each line names hits and unclear results; the compound was inactive in the other large screens (follow-up assays come after a bar, where shown). Rows were chosen to be rich in hits. Some 1.8% of all compounds tested hit in one or more screens of this group. Cut-off read from the data, not from the text of the source, unless noted: active = inhibition above about 27%; inactive = the rest.

CC(C)CNC(=O)c1cccc(NC(=O)Cc2ccc(Cl)cc2)c1	none (no result: MRP resist rev, S1P2 agonist, S1P2 blocker)
CCOC(=O)C1C2C=CC3(CN(C4CCCC4)C(=O)C13)O2 (stereo not given)	none (no result: S1P2 agonist, S1P2 blocker)
CCC1CCCCN1C(=O)CSc1nnc(CNC(=O)COc2ccc(Cl)cc2)o1 (stereo not given)	none
O=C1C(=O)N(CCCn2ccnc2)C(c2cccnc2)/C1=C(/O)c1ccc(Br)cc1 (stereo not given)	none (no result: MRP-1 activ)
CCc1nn(-c2cc(Cl)ccc2OC)c2c1C(=O)CCC2	none
CCN1CN(Cc2ccco2)CNC1=S	none (no result: MRP resist rev, S1P2 agonist, S1P2 blocker)
COc1cc2nc(/C=C/c3ccc(N(C)C)cc3)sc2cc1SC	GALR2 blocker 52, GALR2 ag 5.2 (no result: MRP resist rev, S1P2 agonist, S1P2 blocker) | GALR2 blk conf 60 | BLA inhib ctr 67
COc1ccc(COc2ccsc2C(=O)Nc2ccc(Cl)cc2)cc1	GALR2 blocker 52 (no result: MRP resist rev) | GALR2 blk conf inactive | BLA inhib ctr inactive
CC(C)CCN1C(=O)c2ccc(C(=O)OCn3nnc4ccccc4c3=O)cc2C1=O	none
COc1ccc(C(=O)N(c2ccccc2)C2C=CS(=O)(=O)C2)cc1 (stereo not given)	GALR2 blocker 30 | GALR2 blk conf inactive | BLA inhib ctr inactive
COc1cccc(N2CCN(c3ncnc4c3[nH]c3ccc(F)cc34)CC2C)c1 (stereo not given)	GALR2 blocker 51, S1P2 blocker 105 | GALR2 blk conf 72 | BLA inhib ctr 58
COc1ccc(C2CC(c3ccccc3)=NN2C(=O)COC(=O)c2cccnc2)cc1 (stereo not given)	none (no result: MRP resist rev, S1P2 agonist, S1P2 blocker)
COc1ccc2c(c1)[nH]c1c(N3CCN(Cc4ccc5c(c4)OCO5)CC3)ncnc12	GALR2 blocker 38, S1P2 blocker 87 (no result: MRP resist rev) | GALR2 blk conf 44 | BLA inhib ctr inactive
O=C(Nc1cccc(S(=O)(=O)N2CCCC2)c1)c1ccc2c(=O)n3c(nc2c1)CCCCC3	GALR2 blocker 34 (no result: MRP resist rev, S1P2 agonist, S1P2 blocker) | GALR2 blk conf inactive | BLA inhib ctr inactive
O=C(NCc1cccnc1)/C(=C/c1ccc(-c2cccc(C(F)(F)F)c2)o1)NC(=O)c1ccccc1	none (no result: MRP resist rev)
COc1ccc(OCCCC(=O)NCC(C)C)cc1	none
Nc1nnc(SCc2ccccc2Cl)s1	none
CCCOc1ncnc2c1[nH]c1ccccc12	GALR2 blocker 29 (no result: MRP resist rev) | GALR2 blk conf 28 | BLA inhib ctr inactive
COc1ccccc1NC(=O)CN1CCC(n2nnc3cc(F)ccc32)CC1	none
O=C(Nc1ccccc1)c1nnsc1S(=O)c1ccc(Cl)cc1 (stereo not given)	GALR2 blocker 39, S1P2 blocker 64 (no result: MRP resist rev) | GALR2 blk conf 35 | BLA inhib ctr 56
CCN(CC)c1ncnc2c1[nH]c1ccccc12	none
c1ccc(CN2CCN(c3ncnc4c3[nH]c3ccccc34)CC2)cc1	GALR2 blocker 36, S1P2 blocker 78 | GALR2 blk conf 40 | BLA inhib ctr inactive
Cc1ccc2[nH]c3c(N4CCCCCC4)ncnc3c2c1	GALR2 blocker 38, S1P2 blocker 92 | GALR2 blk conf 42 | BLA inhib ctr inactive
O=C(Nc1nc(-c2ccccc2)cs1)c1cccs1	none
CCOc1ccc(/C=C/[N+](=O)[O-])c2ccccc12	none (no result: MRP resist rev)
CCN(CC)C(=S)SCC(=O)Nc1nc(-c2ccccc2)c(-c2ccccc2)o1	none (no result: MRP resist rev, S1P2 agonist, S1P2 blocker)
CC(C)NC(=O)CSc1nncn1-c1ccccc1	GALR2 blocker 27 (no result: S1P2 agonist, S1P2 blocker) | GALR2 blk conf inactive | BLA inhib ctr inactive
Cc1[nH]nc(N=CC2=C(O)CC(c3ccco3)CC2=O)c1-c1ccccc1 (stereo not given)	none
Cc1ccc2nc3c(cc(C#N)c(=O)n3CCN3CCOCC3)c(=O)n2c1	none (no result: GALR2 blocker, GALR2 ag, S1P2 agonist, MRP-1 activ, S1P2 blocker)
O=C(Cn1cnc2c(cnn2-c2ccccc2)c1=O)N1CCOCC1	none (no result: S1P2 agonist, S1P2 blocker)
Cc1ccc2c(Cl)c(C(=O)Nc3cc(C)on3)sc2c1	GALR2 blocker 29 | GALR2 blk conf inactive | BLA inhib ctr inactive
COc1ccc(OC)c(NC(=O)CSc2ncnc3c2cnn3-c2ccccc2Cl)c1	GALR2 blocker 31, S1P2 blocker 81 | GALR2 blk conf 49 | BLA inhib ctr inactive
CC(=O)c1c(C)[nH]c(C(=O)Nc2nc(-c3ccc(-c4ccccc4)cc3)cs2)c1C	none (no result: MRP resist rev, S1P2 agonist, S1P2 blocker)
COc1cc(SC)ccc1C(=O)NCCOc1c(C)cc(C)cc1C	none (no result: MRP resist rev)
Cc1c(C(=O)NCc2ccccc2)oc2ccc(S(=O)(=O)N3CCCC3)cc12	none
CCOc1ccc(S(=O)(=O)NCc2ccncc2)cc1	GALR2 blocker 34, S1P2 blocker 64 | GALR2 blk conf 53 | BLA inhib ctr inactive
Cc1ccc(S(=O)(=O)NCc2ccncc2)cc1	GALR2 blocker 31 | GALR2 blk conf 39 | BLA inhib ctr inactive
COc1ccc(/C=N/NC(=O)C(N)=O)c(OC)c1OC	GALR2 blocker 27 (no result: MRP resist rev, S1P2 agonist, S1P2 blocker) | GALR2 blk conf inactive | BLA inhib ctr inactive
COc1ccc(Cl)cc1NC(=O)C1CCCN(S(=O)(=O)c2cccc3nonc23)C1 (stereo not given)	GALR2 blocker 31 | GALR2 blk conf inactive | BLA inhib ctr inactive
COc1ccc(-c2nnc(SCc3nc4ccccc4s3)n2C(C)C)cc1	GALR2 blocker 29 (no result: MRP resist rev) | GALR2 blk conf inactive | BLA inhib ctr inactive
COc1ccccc1CNC(=O)C(NS(=O)(=O)c1ccc2c(c1)oc(=O)n2C)C(C)C (stereo not given)	none
CC(C)(C)c1ccc(OCCNC(=O)c2ncn[nH]2)cc1	GALR2 blocker 31 (no result: MRP resist rev) | GALR2 blk conf inactive | BLA inhib ctr inactive
COC(=O)c1ccc(NC(=O)C2CCN(C(=O)c3cc(OC)c(OC)c(OC)c3)CC2)cc1	none
Cc1cnc(NC(=O)Cc2c[nH]c3ccccc23)s1	GALR2 blocker 33 | GALR2 blk conf inactive | BLA inhib ctr inactive
CCOC(=O)c1nn(-c2ccccc2F)c(-c2ccccc2)c1C(=O)c1ccccc1	none (no result: MRP resist rev)
COc1ccc(CNC(=O)Cc2nn(C)c(=O)c3ccccc23)cc1	GALR2 blocker 36 | GALR2 blk conf inactive | BLA inhib ctr inactive
CCOC(=O)C(NC(C)=O)(Nc1ccc(S(=O)(=O)Nc2ccncn2)cc1)C(F)(F)F (stereo not given)	none
CCOC(=O)COc1ccc(S(=O)(=O)NCc2ccncc2)cc1	GALR2 blocker 33 | GALR2 blk conf 33 | BLA inhib ctr inactive
O=C(Nc1nc(-c2ccccc2)ns1)c1cccs1	GALR2 blocker 36 | GALR2 blk conf inactive | BLA inhib ctr inactive
C#CCn1c(=NC(=O)c2ccc(Br)s2)sc2cccc(OC)c21	none
COc1cccc(/C=N/NC(=O)c2cc(-c3cccn3C)n[nH]2)c1O	GALR2 blocker 28, MRP-1 activ 7.1 (no result: MRP resist rev, S1P2 agonist, S1P2 blocker) | GALR2 blk conf 27 | BLA inhib ctr inactive
O=C(CCn1c(=O)c2ccccc2n(Cc2ccccc2)c1=O)NCc1ccc2c(c1)OCO2	none
Cn1cnc([N+](=O)[O-])c1S(=O)(=O)c1cccc(Cl)c1	GALR2 blocker 47 (no result: MRP resist rev, S1P2 agonist, S1P2 blocker) | GALR2 blk conf 43 | BLA inhib ctr inactive
O=C(Nc1ccc(F)cc1F)c1ccco1	none
Cc1ccnc(NC(=O)c2sc3ccccc3c2Cl)c1	none (no result: MRP resist rev, S1P2 agonist, S1P2 blocker)
CN(c1ccccc1)S(=O)(=O)c1cccc(NC(=O)CSc2ncc(C(F)(F)F)cc2Cl)c1	none (no result: MRP resist rev, S1P2 agonist, S1P2 blocker)

Screens: PubChem, several laboratories
